These results are taken from PubChem BioAssay.

SMILES strings stand for the structures. Active and inactive are the calls of the source.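 The calls were made as follows, unless noted: active = inhibition at or above 50% at 10 µM; inactive = inhibition below 50%.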

A short description of assay [1]: inhibitors of TNFa-induced NFkB p65 translocation, primary screen, imaging, HUVEC, MLSMR starter and 10KST1 sets (AID 438;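 active = inhibition above 20% together with a positive visual image hit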;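 also: compound added about 3h40 before a 20 min TNFalpha stimulation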;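 as to inhibition: signal is the nuclear over cytoplasmic p65 intensity ratio per well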). The conditions noted are these: HUVEC TNFa-induced p65 nuclear translocation; cell count: measured here: nuclei count (cytotoxicity indicator), at 2.08 µM; inhibition: at 2 µM, stronger effect = higher value, 0% TNFa-plus-vehicle, 100% no-TNFa wells.
The nature of assay [2]: reduction of polyQ htt aggregates in cells – imaging, exon1htt(103Q)mCFP cells, high-content imaging, primary screen (AID 483;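 active = visual image review flags a hit and inhibition of aggregation exceeds 20%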;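 also: compound exposure lasted 3 days before fixation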;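 as to nuclei count: percent of the per-plate median nuclei count of sample wells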). The conditions noted are these: exon1htt(103Q)mCFP cell line, aggregate imaging, at 2 µM; inhibition of aggregation: stronger effect = higher value; nuclei count: measured here: cell count, toxicity.
A short description of assay [3]: endothelial E-selectin expression blockers – imaging, HUVEC, immunofluorescence, MLSMR starter and 10KST1 sets, primary screen (AID 487;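 active = visually confirmed hit in the image check and inhibition above 20%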;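 as to inhibition: signal is fraction of cell area covered by stained E-selectin grains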;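 as to nuclei count: 100% = median nuclei count of all wells on the same plate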). The conditions noted are these: HUVEC TNFalpha-induced E-selectin immunofluorescence imaging, at 2 µM; inhibition: stronger effect = higher value; nuclei count: measured here: cell number, toxicity.
Assay [4] concerns the target Voltage-gated potassium channel subunit beta-2 (Rattus norvegicus) (UniProt P62483). As to the kind of experiment: inhibitors of rat Kvbeta2 reductase activity – biochemical, NADPH fluorescence, primary screen (AID 622;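 active = fluorescence slope higher than the sample average by over 3 SD, cut at about -0.22 in these data, passing the limit was not always enough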;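 also: slope of raw intensity against log time taken from 70 to 1610 s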). The conditions noted are these: recombinant KvBeta, 4-cyanobenzaldehyde reduction, at 10 µM, stronger effect = higher value.
For assay [5] the target is unchanged. As to the kind of experiment: enhancers of rat Kvbeta2 NADPH turnover – biochemical, NADPH fluorescence, primary screen (AID 623;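 active = NADPH fluorescence slope more negative than the mean of all samples by about 3 SD, 99.7% confidence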;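 also: fluorescence intensity change per second fitted from 20 to 320 s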). The conditions noted are these: Recombinant KvBeta, NADPH fluorescence decrease slope, 10 min; at 10 µM; stronger effect = lower value.
The target in assay [6] is Alpha-2C adrenergic receptor (Homo sapiens) (UniProt P18825). The assay can be described thus: compounds altering alpha2C-coupled GIRK flux – cell-based, HEK293 alpha2C/GIRK1/2, thallium flux, primary screen (AID 624;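 active = fluorescence slope after compound addition differing from the mean of all screened samples at 99.7% confidence, in either direction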;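 also: slope of fluorescence ratio to pre-addition baseline per second over 15 to 24 s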). Particulars: thallium flux BTC fluorescence, at 10 µM, actives lie on both sides.
Sequence of Alpha-2C adrenergic receptor (Homo sapiens) (P18825 whole entry, looked up): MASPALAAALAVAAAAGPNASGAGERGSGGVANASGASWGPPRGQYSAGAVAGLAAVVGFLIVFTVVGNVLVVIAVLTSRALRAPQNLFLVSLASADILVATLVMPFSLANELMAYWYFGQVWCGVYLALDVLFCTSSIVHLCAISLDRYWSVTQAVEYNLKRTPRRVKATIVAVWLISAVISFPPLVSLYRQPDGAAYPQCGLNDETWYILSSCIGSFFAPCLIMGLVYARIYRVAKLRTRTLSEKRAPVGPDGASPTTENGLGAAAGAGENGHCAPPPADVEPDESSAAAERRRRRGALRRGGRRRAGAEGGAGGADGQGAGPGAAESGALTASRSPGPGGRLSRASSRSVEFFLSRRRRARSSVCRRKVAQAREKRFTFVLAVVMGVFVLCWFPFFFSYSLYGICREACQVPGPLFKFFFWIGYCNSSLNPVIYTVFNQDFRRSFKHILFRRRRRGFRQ
Assay [7] is described as follows: blockers of RIG-like receptor reporter activation – cell-based, Sendai virus stimulus, luciferase, 10K MLSCN set, TLR/RLR signaling modifier project, primary screen (AID 602276).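 Also: firefly luciferase from ISG56 promoter only with Renilla not read in this screen; 0% = Sendai virus plus DMSO and 100% = medium plus DMSO without virus.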 Particulars: HEK293 RL24 IRF3 luciferase reporter, at 10 µM, stronger effect = higher value.
The nature of assay [8]: TLR3 IRF3 reporter activation blockers – cell-based, poly I:C stimulus, luciferase, 10K MLSCN set, primary screen (AID 602277;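 active = inhibition of the reporter signal at or above 50%; inactive = inhibition below 50%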). The conditions noted are these: HEK293-TLR3 RL24 IRF3 luciferase reporter, at 10 µM, stronger effect = higher value.

Sequence of Voltage-gated potassium channel subunit beta-2 (Rattus norvegicus) (P62483 whole entry, looked up): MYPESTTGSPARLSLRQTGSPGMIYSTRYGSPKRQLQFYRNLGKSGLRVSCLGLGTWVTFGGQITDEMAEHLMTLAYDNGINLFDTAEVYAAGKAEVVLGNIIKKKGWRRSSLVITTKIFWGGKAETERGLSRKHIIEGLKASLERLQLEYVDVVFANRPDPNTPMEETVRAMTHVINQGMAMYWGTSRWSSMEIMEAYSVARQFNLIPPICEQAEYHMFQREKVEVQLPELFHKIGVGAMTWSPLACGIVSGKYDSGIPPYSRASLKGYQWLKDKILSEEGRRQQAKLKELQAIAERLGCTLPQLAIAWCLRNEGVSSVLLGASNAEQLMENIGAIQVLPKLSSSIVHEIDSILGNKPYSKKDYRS

For `CC1=Nn2c(nnc2-c2ccc(F)cc2)SC1`, the cell count in assay [1] came out at 340. Also, the inhibition is -2.4% (inactive) in assay [1], -66% (inactive) in assay [3], -12.4% (inactive) in assay [7] and -3.16% (inactive) in assay [8]. In addition, the inhibition of aggregation in assay [2] was 4% (inactive). The figures for the nuclei count in assay [2] and in assay [3] were 107% and 95.6%, respectively. The fluorescence slope in assay [4] was -0.33 (inactive). For the same compound, the NADPH fluorescence slope in assay [5] was -4.3e-05 (inactive). Further, in assay [6], the slope was 0.00575 (inactive).
Consider `COc1ccc2nc(NC(=O)C3CCCN(S(=O)(=O)c4cccc5nsnc45)C3)sc2c1` (centres undefined), for which, in assay [1], the cell count is 607. For the same compound, the inhibition in assay [1] was -3.9% (inactive); in assay [3], 2% (inactive); in assay [7], -3.68% (inactive); in assay [8], -37.1% (inactive). Also, the inhibition of aggregation in assay [2] is -14% (inactive). For the same compound, the nuclei count came out at 113% in assay [2] and 122% in assay [3]. The fluorescence slope in assay [4] is -0.455 (inactive). The NADPH fluorescence slope in assay [5] is 3.3e-05 (inactive). Moreover, in assay [6], the slope was 0.00595 (inactive).
On to `Cc1nnc(C)c2c(C)n(Cc3ccc4c(c3)OCO4)c(C)c12`, for which, in assay [1], the cell count is 679. Moreover, the inhibition was 6.2% (inactive) in assay [1], -8.3% (inactive) in assay [3], -9.5% (inactive) in assay [7] and -7.65% (inactive) in assay [8]. In addition, in assay [2], the inhibition of aggregation is 4.3% (inactive). The nuclei count in assay [2] came to 74.3%; in assay [3] it was 95.8%. Further, the fluorescence slope in assay [4] is -0.517 (inactive). The NADPH fluorescence slope in assay [5] is 4.5e-06 (inactive). In assay [6], the slope is 0.0037 (inactive).
With `Cc1c(C(=O)NCc2ccccc2)oc2c1C(=O)CCC2`, in assay [1], the cell count was found to be 530. The inhibition in assay [1] is -18.8% (inactive); in assay [3], -70% (inactive); in assay [7] it was -4.65% (inactive); in assay [8] it was -7.05% (inactive). Moreover, the inhibition of aggregation in assay [2] is -28.3% (inactive). Moreover, the nuclei count in assay [2] stood at 101%; in assay [3], 121%. Further, the fluorescence slope in assay [4] was -0.372 (inactive). The NADPH fluorescence slope in assay [5] is -6.4e-05 (inactive). Moreover, the slope in assay [6] is 0.00395 (inactive).
Turning to `CN(C)c1ccc2c(c1)OC(N)=C(C#N)C2c1cccc(F)c1` (centres undefined), in assay [1], the cell count stood at 404. Further, the inhibition in assay [1] was 11.5% (inactive); in assay [3] it was -8.8% (inactive); in assay [7] it was 36.6% (inactive); in assay [8] it was 82.9% (active). Moreover, the inhibition of aggregation in assay [2] is -56.1% (inactive). Besides, the values for the nuclei count in assay [2] and in assay [3] were 3% and 103%, respectively. Moreover, in assay [4], the fluorescence slope was -0.515 (inactive). The NADPH fluorescence slope in assay [5] is 1.1e-05 (inactive). The slope in assay [6] is 0.0134 (active).
On to `Cc1ccc(Cc2c(C)nc3c(C(=O)O)cnn3c2C)cc1`, for which the cell count in assay [1] came to 327. The inhibition is 7.7% (inactive) in assay [1], -4.3% (inactive) in assay [3], 3.97% (inactive) in assay [7] and 19.3% (inactive) in assay [8]. In addition, the inhibition of aggregation in assay [2] was 1.1% (inactive). The nuclei count in assay [2] was 108%; in assay [3], 105%. The fluorescence slope in assay [4] is -0.376 (inactive). In assay [5], the NADPH fluorescence slope is -1.4e-05 (inactive). Moreover, the slope in assay [6] is 0.0026 (inactive).
In the case of `Cn1c(=O)c(=O)n(C)c2cc(S(=O)(=O)N3CCN(c4cccc(C(F)(F)F)c4)CC3)ccc21`, in assay [1], the cell count came to 334. Further, the inhibition in assay [1] was -2.2% (inactive); in assay [3], -12.6% (inactive); in assay [7], 1.46% (inactive); in assay [8], 13.1% (inactive). Moreover, in assay [2], the inhibition of aggregation is -18.8% (inactive). Moreover, the nuclei count in assay [2] was determined as 107%; in assay [3] it was 104%. In addition, in assay [4], the fluorescence slope was -0.354 (inactive). Also, the NADPH fluorescence slope in assay [5] was 1.2e-05 (inactive). For the same compound, the slope in assay [6] was 0.00616 (inactive).
Consider `COc1ccc(C)cc1NC(=O)CN(Cc1nnc(-c2ccc(Cl)cc2)o1)C1CCCC1`, for which the cell count in assay [1] was 392. Also, the inhibition in assay [1] was 2.4% (inactive); in assay [3], -43.8% (inactive); in assay [7], -26.9% (inactive); in assay [8], -33.6% (inactive). In addition, the inhibition of aggregation in assay [2] was -4.1% (inactive). The nuclei count stood at 85.9% in assay [2] and 110% in assay [3]. Further, the fluorescence slope in assay [4] was -0.478 (inactive). In assay [5], the NADPH fluorescence slope was 2.2e-05 (inactive). For the same compound, the slope in assay [6] is 0.00634 (inactive).
Regarding `COc1ccccc1NC(=O)c1oc2ccccc2c1NC(=O)c1cc(OC)c(OC)c(OC)c1`, the cell count in assay [1] came to 582. The inhibition is -7.6% (inactive) in assay [1], 25.8% (inactive) in assay [3], 36% (inactive) in assay [7] and 65.9% (active) in assay [8]. Further, the inhibition of aggregation in assay [2] is -17.1% (inactive). The nuclei count was determined as 85.7% in assay [2] and 60.4% in assay [3]. Also, the fluorescence slope in assay [4] was -0.36 (inactive). Besides, the NADPH fluorescence slope in assay [5] is -9.5e-06 (inactive). The slope in assay [6] is 0.00886 (inactive).
As for `COc1ccccc1N(CC(=O)NCc1ccccn1)S(C)(=O)=O`, the cell count in assay [1] is 355. Further, the inhibition is -7.9% (inactive) in assay [1], 29.3% (inactive) in assay [3], 7.95% (inactive) in assay [7] and 32.3% (inactive) in assay [8]. Besides, the inhibition of aggregation in assay [2] was 26.7% (inactive). Further, the values for the nuclei count in assay [2] and in assay [3] were 83.6% and 75.4%, respectively. Further, the fluorescence slope in assay [4] was -0.422 (inactive). Further, in assay [5], the NADPH fluorescence slope is -4.6e-05 (inactive). In addition, the slope in assay [6] was 0.00261 (inactive).
Consider `O=C(COc1ccccc1F)NC1CC1`, for which the cell count in assay [1] was found to be 235. The inhibition is -13% (inactive) in assay [1], 19.9% (inactive) in assay [3], -0.955% (inactive) in assay [7] and 11% (inactive) in assay [8]. Moreover, the inhibition of aggregation in assay [2] was 14.4% (inactive). In addition, the results for the nuclei count in assay [2] and in assay [3] were 92.8% and 100%, respectively. Also, the fluorescence slope in assay [4] was -0.395 (inactive). Moreover, in assay [5], the NADPH fluorescence slope was -4.8e-05 (inactive). Further, the slope in assay [6] was 0.0037 (inactive).
Take `O=C(c1ccco1)N1CCN(S(=O)(=O)c2ccc(Oc3ccccc3)cc2)CC1`: in assay [1], the cell count came out at 243. Moreover, the inhibition in assay [1] is 22.6% (inactive); in assay [3] it was -81.4% (inactive); in assay [7], 5.47% (inactive); in assay [8] it was -52.2% (inactive). Further, the inhibition of aggregation in assay [2] is -4.9% (inactive). Moreover, the nuclei count amounted to 77.4% in assay [2] and 111% in assay [3]. The fluorescence slope in assay [4] is -0.519 (inactive). Moreover, in assay [5], the NADPH fluorescence slope was 2.5e-06 (inactive). For the same compound, in assay [6], the slope is 0.00632 (inactive).
Take `CN=Cc1cc(-c2ccccc2)sc1O`: the cell count in assay [1] was 330. Moreover, the inhibition was -2% (inactive) in assay [1], -90.3% (inactive) in assay [3], -23.3% (inactive) in assay [7] and -118% (inactive) in assay [8]. In assay [2], the inhibition of aggregation was -19.3% (inactive). The nuclei count in assay [2] worked out at 126%; in assay [3], 114%. Further, the fluorescence slope in assay [4] is -0.574 (inactive). In addition, the NADPH fluorescence slope in assay [5] was -1.5e-05 (inactive). Further, the slope in assay [6] is 0.00861 (inactive).
Take `CC(C)(C)C(=O)NC1CCN(C(=O)N2CCCC2)CC1`: in assay [1], the cell count came to 685. Further, the inhibition in assay [1] was -6.3% (inactive); in assay [3], -36.6% (inactive); in assay [7], 12.1% (inactive); in assay [8], 20.9% (inactive). The inhibition of aggregation in assay [2] was -5.3% (inactive). Moreover, the results for the nuclei count in assay [2] and in assay [3] were 107% and 118%, respectively. For the same compound, the fluorescence slope in assay [4] is -0.311 (inactive). Also, the NADPH fluorescence slope in assay [5] is -3.2e-05 (inactive). Besides, the slope in assay [6] is 0.00525 (inactive).
